# Hits are enriched below; roughly 11% of the tested compounds scored in any of these assays.
# PNC assembly inh – High Content Assay for Compounds that inhibit the Assembly of the Perinucleolar Compartment; AID 2417, 2010; activity change (PNC), negative = inhibition, % at 10 µM; PC3M PTB-GFP, PNC prevalence imaging, 16 h; hits give low values; actives 3.1% (n = 140,000);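 active = readout at or below -70, meaning at least 70% loss of cells showing the perinucleolar compartment, a nuclear body marking cancer cells; inconclusive = readout between -30 and a set limit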;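 also: plate controls were DMSO wells for no effect and camptothecin positive control wells for full effect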
#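 Compounds are pinned in duplicate onto adhered PC3M cells stably expressing GFP-tagged PTB and incubated 16 h at 37 C. Cells are then fixed, nuclei stained with Hoechst, and PNC-positive cells counted.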
# HPGD block – qHTS Assay for Inhibitors of HPGD (15-Hydroxyprostaglandin Dehydrogenase); 15-hydroxyprostaglandin dehydrogenase [NAD(+)] (Homo sapiens), P15428; purified HPGD, NADH fluorescence kinetic, PGE2 substrate; Potency, µM, for inactives: at the highest dose activity change, negative = inhibition, most hits filed as inhibitors; actives 4.3% (n = 150,000); AID 894, 2007; also: potency is read from the fitted curve at half-maximal effect
# Target sequence (P15428 whole entry, looked up): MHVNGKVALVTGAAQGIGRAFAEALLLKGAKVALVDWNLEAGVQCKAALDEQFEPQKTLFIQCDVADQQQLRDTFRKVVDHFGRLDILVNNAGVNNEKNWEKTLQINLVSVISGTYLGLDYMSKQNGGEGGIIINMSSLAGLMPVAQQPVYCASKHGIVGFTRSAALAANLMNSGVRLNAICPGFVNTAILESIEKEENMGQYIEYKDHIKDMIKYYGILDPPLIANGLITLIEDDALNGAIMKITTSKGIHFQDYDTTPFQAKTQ
#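 20 nM HPGD preincubated 15 min at room temperature with compound in 50 mM Tris-HCl pH 8, 0.01% Tween 20. Started with 1 mM NAD+ and 30 uM prostaglandin E2; NADH fluorescence (360/450 nm) read 5 times over 30-s intervals, last minus first.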
# ALDH1A1 block – qHTS Assay for Inhibitors of Aldehyde Dehydrogenase 1 (ALDH1A1) | Aldehyde dehydrogenase 1A1 (Homo sapiens), P00352 | Purified ALDH1A1, NADH fluorescence, propionaldehyde substrate | Potency, µM (series often up to 75.3 µM), for the others: at the highest dose activity, negative = inhibition, hits mostly inhibitors | actives 7.3% (n = 220,000);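 also: potency is read from the fitted curve at half-maximal effect; plate controls were no enzyme wells and a reference inhibitor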
# Target sequence (P00352 whole entry, looked up): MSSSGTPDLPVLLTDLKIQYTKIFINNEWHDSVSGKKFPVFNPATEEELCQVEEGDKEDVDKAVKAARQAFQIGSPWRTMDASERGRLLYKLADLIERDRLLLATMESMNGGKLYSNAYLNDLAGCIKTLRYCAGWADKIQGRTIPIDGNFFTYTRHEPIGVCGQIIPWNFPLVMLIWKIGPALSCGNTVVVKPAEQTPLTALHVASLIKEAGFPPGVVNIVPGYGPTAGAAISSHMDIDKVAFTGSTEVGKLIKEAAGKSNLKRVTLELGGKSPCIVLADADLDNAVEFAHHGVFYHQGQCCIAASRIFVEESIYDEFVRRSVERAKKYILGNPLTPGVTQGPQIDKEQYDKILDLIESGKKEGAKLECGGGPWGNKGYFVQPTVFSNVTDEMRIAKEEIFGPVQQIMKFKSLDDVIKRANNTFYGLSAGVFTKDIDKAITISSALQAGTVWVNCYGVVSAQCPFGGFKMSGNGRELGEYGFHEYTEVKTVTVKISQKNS
# 12-hLO inh – qHTS Assay for Inhibitors of 12-hLO (12-human lipoxygenase); Potency, µM (titrated, usually from 57.1 µM), for the others: at the top dose activity change, negative = inhibition, usual class: inhibitors; purified 12-hLO, xylenol orange hydroperoxide absorbance; Polyunsaturated fatty acid lipoxygenase ALOX12 (Homo sapiens), P18054; AID 1452, 2008; actives 0.12% (n = 150,000); active = well fitted curve in the direction sought with a large enough effect; inconclusive = small, poorly fitted or top-dose-only effect, or another doubt; inactive = no such curve, though single readings can be large; an effect the other way counts as inactive or inconclusive; also: potency is read from the fitted curve at half-maximal effect; nearly all actives have a fitted effect of over 55% in size
#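 Purified human 12hLO (150 nM final) was preincubated with compounds for 15 min at room temperature in 25 mM Hepes pH 7.0, 0.01% Triton X-100, then reacted with 40 uM arachidonic acid for 30 min. Hydroperoxide was detected with ferrous iron/xylenol orange.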
# IMPase Li inh – qHTS Assay for Identifying the Cell-Membrane Permeable IMPase Inhibitors: Potentiation with Lithium. CHO-M1 cells, IP1 TR-FRET (IP-One), carbachol + lithium. Potency, µM (titrated, usually from 59.4 µM), for inactives: top-dose activity, negative = IMPase inhibition, hits mostly inhibitors. actives 0.35% (n = 210,000); active = well fitted curve in the direction sought with a large enough effect; inconclusive = small, poorly fitted or top-dose-only effect, or another doubt; inactive = no such curve, though single readings can be large; an effect the other way counts as inactive or inconclusive;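 also: IP1 builds up when IMPase is blocked and the TR-FRET signal falls; potency is read from the fitted curve at half-maximal effect; plate controls were basal vehicle for no effect and high inhibitor control for full effect; nearly all actives have a fitted effect of over 50% in size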
#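 Test compounds were applied to CHO-M1 cells previously cultured for 16–30 h at 2000 per well. A small lithium amount accompanied them; after 30 min at 37C, IP1 was quantified by TR-FRET.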
# IMPase inh – qHTS Assay for Identifying the Cell-Membrane Permeable IMPase Inhibitors; Inositol monophosphatase 1 (Rattus norvegicus), P97697; CHO-M1 cells, IP1 accumulation, HTRF TR-FRET ratio; inhibition (IP1 accumulation), % at 46.1 µM; 120,000 tested, under 10 active; AID 901, 2007; active = well fitted curve in the direction sought with a large enough effect in the signal ratio, not every such curve was filed as active; inconclusive = small, poorly fitted or top-dose-only effect, or a change in a side signal; inactive = no such curve, though single readings can be large or run the other way; the % refers to the signal ratio;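 also: cells stimulated with carbachol in lithium chloride buffer; plate controls were DMSO basal wells for no effect and reference inhibitor wells for full effect; higher means more IMPase inhibition seen as more IP1 and lower FRET ratio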
#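 Measured: the HTRF emission ratio (665/620 nm) plus the 620 nm donor channel, each fitted to the Hill equation to give AC50. Cells were CHO-M1 given compounds up to 46 uM and a 30 min carbachol stimulation at 37C.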
# * marks the source's active call; other numbers are inactive results; ? = inconclusive; . = no result shown; [ ] = another dose, or the depositor's remark. Unless noted, calls follow the shape of the dose curve; as a rule, active = well fitted inhibition curve with a large enough effect (not every such curve was filed as active); inconclusive = small, poorly fitted or top-dose-only effect, or another doubt; inactive = no such curve, though single readings can be large or run the other way. Unless noted, % is scaled to controls: 0 for no effect and ±100 for the full control effect.
SMILES,PNC assembly inh,HPGD block,ALDH1A1 block,12-hLO inh,IMPase Li inh,IMPase inh
CCCCC,.,-1%,-4%,0%,-2%,.
COc1ncc2nc(-c3ccccc3)c(=O)n(CCC#N)c2n1,.,.,?,.,-9%,.
COc1ccc(C(=O)N(Cc2ccco2)C(C(=O)NC2CCCC2)c2ccc(O)cc2)cc1OC (centres undefined),10,-7%,22µM*,-7%,33%[38.3 µM],14
O=c1cc(N2CCc3ccccc32)[nH]c(=O)n1-c1ccc(Br)cc1,-14,28µM*,?,-8%,20%[38.3 µM],4
C[C@@H](C(=O)O)c1ccc(C(=O)c2ccccc2)s1,.,14µM*,-16%[20.9 µM],-3%[25.6 µM],3%,-6[20.6 µM]
CCOC(=O)c1sc(NC(=O)CSc2nnnn2-c2ccc(C)cc2)c(C(=O)OCC)c1C,-25,-9%,10%,0%,1%,-9
O=C(NC1CC2CCCC(C1)N2S(=O)(=O)c1ccccc1)C1CCCCC1 (centres undefined),84,-11%,28µM*,-2%,8%[38.3 µM],8
CC(=O)N(Cc1ccc(F)cc1)Cc1nc2ccccc2c(=O)[nH]1,.,.,5%,.,0%,.
COCCN(CCOC)S(=O)(=O)c1ccc(C(=O)Nc2nc(-c3ccccc3)c(C(=O)c3ccccc3)s2)cc1,-14,-21%,?,1%,-16%,.
CC(C)(C)c1ccc(C(=O)c2c[nH]c(C(=O)NCC3CCCO3)c2)cc1 (centres undefined),26,13µM*,-1%,1%,1%,2
Cc1c(Br)ccc(NC(=O)CCN2C(=O)C3C4CCC(C4)C3C2=O)c1C (centres undefined),23,3%,32µM*,-1%,-8%[38.3 µM],3
CCc1nc(C)cn1S(=O)(=O)c1cc(C)c(OC)c(C)c1C,-1,-9%,25µM*,7%,-6%[38.3 µM],13
COC(=O)N[C@@H](c1cccc(F)c1)C(C(C)=O)C(=O)OC (some centres undefined),.,-9%,-1%,.,26%,.
COC(=O)c1c(NC(=O)COC(=O)Cn2cnc3ccccc32)sc2c1CCCC2,-29,-20%,14µM*,-4%,10%,12
CN1CCN(Cc2c(O)c(Cl)cc3c(-c4ccccc4)cc(=O)oc23)CC1,23,-19%,?,-9%,-16%[38.3 µM],-13
CCN(CC)c1ccc2cc(-c3nc4ccccc4[nH]3)c(=O)oc2c1,-104*,-11%,8%,2%,4%,-2
Cc1ccc(S(=O)(=O)NN=C2CCC(C(C)(C)C)CC2)cc1[N+](=O)[O-] (centres undefined),-26,-8%,6.3µM*,-2%,2%,-7
Cc1ccccc1CS(=O)(=O)c1ccc(C(=O)N2CCC(C)CC2)cc1[N+](=O)[O-],.,.,-3%,.,-1%,.
COc1ccc(NC(=O)c2sc3nc4c(c(-c5ccc(OC)cc5)c3c2N)C(=O)CC(C)(C)C4)cc1,.,.,.,.,.,1
COc1cc2c3c(c1)C(C)CC(C)(C)N3C(=O)C2=O (centres undefined),.,.,0.14µM*,.,7%,.
O=C(c1ccccc1)N(Cc1nc2ccccc2c(=O)[nH]1)C1CCCCC1,.,.,3.5µM*,.,-4%,.
Cc1ccccc1C(=O)Nc1ccc2c(C#N)c3nc4ccccc4nc3n2c1,14,-20%,?,-2%,0%,.
CC(C)N(Cc1ccccc1)S(=O)(=O)c1n[nH]c(C(C)(C)C)n1,.,-3%,19%[13.5 µM],-1%[11.4 µM],8%,.
Cn1c(CCNC(=O)c2ccco2)nc2cc(NC(=O)C3CCCCC3)ccc21,-114*,4%,-9%,-2%,5%,7
Cn1cc(-c2nc3cncnc3n(C3CC3)c2=O)c2ccccc21,.,.,15%,.,-14%,.
SMILES,PNC assembly inh,HPGD block,ALDH1A1 block,12-hLO inh,IMPase Li inh,IMPase inh
COc1ccc(C(=O)NC(=S)Nc2ccc([N+](=O)[O-])cc2C)cc1OC,33,-12%,14µM*,-1%,14%[38.3 µM],4[1.84 µM]
COc1ccc(C(=O)C2CCN(C(=O)c3ccco3)CC2)cc1,25,-7%,?,-7%,1%[38.3 µM],-2
Cc1cc(C=NCCCO)c(C)n1-c1cc(Cl)ccc1Cl,.,.,3.5µM*,.,2%,.
CCN(CC)c1ccc(NS(=O)(=O)c2ccc3c(c2)oc(=O)n3C)c(C)c1,21,13µM*,?,-26%,16%[38.3 µM],4
CNC(=O)[C@@H]1O[C@@H](n2cnc3c(NCc4ccc(N)cc4)ncnc32)[C@@H](O)[C@H]1O,.,.,.,-2%,.,3
COc1ccc(/C=C2\N=C3CCCCCN3C2=O)cc1OC,4,-17%,14µM*,-15%,9%[38.3 µM],3
CC(=O)OCC1OC(c2ccc(C(C)=O)cc2)C=CC1OC(C)=O (centres undefined),.,.,3%[13.5 µM],.,.,.
COCCCNC(=S)NNC(=O)C1CC1c1ccc(C(C)(C)C)cc1 (centres undefined),.,.,7%,.,6%,.
CNC(=S)Nc1ccc(N2CCN(c3ccc(C(F)(F)F)cn3)CC2)nc1,.,.,4%,.,.,.
Brc1ccc(-c2nc(-c3ccncc3)no2)o1,-89*,-8%,11%,-2%,-8%[38.3 µM],-5
COC(=O)C/C=C\[C@@H](C)[C@H]1C=C[C@H](O)[C@@H](CO)O1,.,.,13%[13.5 µM],.,.,.
CC(C)C(NC(=O)c1ccccc1)C(=O)NC1=NCCS1 (centres undefined),?,-4%,10%,2%,17%[38.3 µM],1[1.84 µM]
Cc1nnc(NC(=O)CSCc2ccccc2)s1,-106*,-8%,-2%,3%,26%[38.3 µM],4
O=C(c1ccco1)c1nc2c(n1O)CCCCC2,?,-10%,0%,-4%,18%[38.3 µM],-5
O=C(O)CCC(=O)c1cccc2ccccc12,-25,-20%,-1%,1%,-8%[38.3 µM],-5
COc1ccc(/C=N/NC(=O)CNc2c(Br)cc(C)cc2Br)c(C(=O)O)c1OC,.,.,7.1µM*,.,-1%,.
Cc1cc(C)cc(OCC(=O)Nc2ccc(S(=O)(=O)Nc3onc(C)c3C)cc2)c1,.,.,.,.,.,3
COc1cc2nc(N3CC=[N+](C(=O)c4ccco4)CC3)nc(N)c2cc1OC,.,.,.,-5%,.,2
Cn1ncc(Cl)c1C(=O)NCc1cc(C(C)(C)C)n[nH]1,12,18µM*,-8%,3%,-3%,.
CC(C)CCn1c(Oc2ccc(Cl)cc2)nc2c1c(=O)n(C)c(=O)n2C,38,-8%,7.9µM*,-6%,14%[38.3 µM],2
O=C(NCC1CCCO1)c1ccc2c(c1)OCO2 (centres undefined),54,2µM*,0%,-14%,-5%[38.3 µM],8
C[C@H]1Cc2c(COc3ccccc3)nc3c(c2CO1)CN(S(=O)(=O)c1ccc(Cl)c2nonc12)CC3,.,-4%,?,-6%[11.4 µM],5%,.
CCOC(=O)OCC1OC(c2ccccc2)C=CC1OC(=O)OCC (centres undefined),.,.,7%[13.5 µM],.,.,.
Cc1ccccc1-c1noc(CCC(=O)NCC2CCCO2)n1 (centres undefined),3,16µM*,2%,-7%,18%[38.3 µM],2

# From PubChem
